The supplement of paper PMC10338343
± gives the standard deviation.

system: MILI (PIWIL2) piRISC loaded with L1MC piRNA (26 nt); assay: pre-steady-state target cleavage rate (min^-1); guide: L1MC piRNA 5'p-UAACUAAAUACUAUGCAAGCUGUAGG; MIWI and MILI are mouse PIWI proteins and EfPiwi is from a freshwater sponge; tags in brackets are library labels; higher = faster piRNA-guided slicing of the target; conditions: auxiliary factor: 500 nM mouse GTSF1
Description: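 Cleave-'n-Seq: a library of target RNAs (target site embedded in constant flanks, ACAGCATTCCGCGTTAGTGATATCCG... 5' flank; DNA-blocked outside the site) at 0.1 nM was incubated with 1 nM active mouse MILI or MIWI piRISC (synthetic 5'-monophosphorylated piRNA guide) with or without 500 nM mouse GTSF1 at 33 °C for 1 min to 16 h. Uncleaved targets were sequenced and normalised to non-target controls, and the pooled three trials were fitted to a burst-and-steady-state model to give the pre-steady-state cleavage rate (min^-1; k3 is constrained to at most 1e-4). Sequence is the target site only; target names encode pairing extent (gX:gY) and contiguous / 1-mismatch / 2-mismatch / bulge geometry. Fits with R² ≤ 0 are excluded.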

Row | Sequence | pre-steady-state target cleavage rate
1 | UCCUGGUACAGCUUGCAUGGUAUUUAGUUA | 0.298 ± 0.021
2 | UCCUGCUUCAGCUUGCAUAGUAUAUAGUUA | 0.277 ± 0.025
3 | UCCUGCUACAGCUUGUAUAGUAUUUAGUUA | 0.255 ± 0.015
4 | UCCUGCAUCAGCUUGCAUAGUAUUUAGUAA | 0.223 ± 0.019
5 | UCCUGCUACAGCUUGCAUAGUAUAUACAAA | 0.0701 ± 0.019
6 | UCCUGGAUGUCGAUGCAUAGUAGUUAGUUA | 0.0193 ± 0.005
7 | UCCUGCUACAGCUUGCUAUGUAUUUAGUUA | 0.0638 ± 0.017
8 | UCCUCCUACAGCUUGCAUAGUAAAAUCAAA | 0.0893 ± 0.023
9 | UCCUGCUACAGCUUGCAUAGUAAAAAGUUA | 0.214 ± 0.036
10 | UCCUGGAUCAGCAUGCAUAGUAUUUAGUAA | 0.246 ± 0.012
11 | UCCUGGAUGUGCUUGCAUAGUAUUUACAUA | 0.0112 ± 0.0044
12 | UCCUGGAUCAGCUUGCUAGUAUUUAGUUA | 0.0105 ± 0.0043
13 | UCCUGGAUCAGCAUGCAUAGAAUUUAGUUA | 0.0386 ± 0.0077
14 | UCCUGGUACAGCAUGCAUAGUUUUUAGUUA | 0.038 ± 0.015
15 | UCCUGCUACAGCAUGCAUAGUUUUUAGUUA | 0.114 ± 0.019
16 | UCCUGGUUGUGCUUGCAUAGUAUUUAGUUA | 0.168 ± 0.018
17 | UCCUGGAACAGCUUGGUAAGUAUUUAGUUA | 0.115 ± 0.014
18 | UCCUGGUACAGCUUGGAUAGAAUUUAGUUA | 0.0709 ± 0.025
19 | UCCUGGUACAGCUUGCUUAGUAAUUAGUUA | 0.128 ± 0.036
20 | UCCUGGAUGUGCUUUCAUAGUAUUUAGUUA | 0.126 ± 0.018
21 | UCCUGGAACACCUUGCAUAGAAUUUAGUUA | 0.0907 ± 0.036
22 | UCCUGCUACGAGCUUGCAUAGUAUUUAGUUA | 0.217 ± 0.026
23 | UCCUCCUACAGCUUGCAUAGUAUUAUGUUA | 0.15 ± 0.025
24 | UCCUGGAACAGCUUGCUAAGUAUUUACAAA | 0.0164 ± 0.0066

same assay, conditions: auxiliary factor: none (no GTSF1)

Row | Sequence | pre-steady-state target cleavage rate
25 | UCCUGGUACAGCUUGCAUGGUAUUUAGUUA | 0.0136 ± 0.0044
26 | UCCUGCUUCAGCUUGCAUAGUAUAUAGUUA | 0.00438 ± 0.002
27 | UCCUGCUACAGCUUGUAUAGUAUUUAGUUA | 0.00693 ± 0.0021
28 | UCCUGCAUCAGCUUGCAUAGUAUUUAGUAA | 0.00464 ± 0.0032
29 | UCCUGGAUGUCGAUGCAUAGUAGUUAGUUA | 0.00415 ± 0.0021
30 | UCCUGCUACAGCUUGCUAUGUAUUUAGUUA | 0.00522 ± 0.0021
31 | UCCUGGAUCAGCAUGCAUAGUAUUUAGUAA | 0.00355 ± 0.0026
32 | UCCUGGAUCAGCUUGCUAGUAUUUAGUUA | 0.00365 ± 0.0022
33 | UCCUGGUACAGCAUGCAUAGUUUUUAGUUA | 0.00749 ± 0.0033
34 | UCCUGCUACAGCAUGCAUAGUUUUUAGUUA | 0.00396 ± 0.0036
35 | UCCUGGUUGUGCUUGCAUAGUAUUUAGUUA | 0.0141 ± 0.004
36 | UCCUGGAACAGCUUGGUAAGUAUUUAGUUA | 0.00498 ± 0.0019
37 | UCCUGGUACAGCUUGCUUAGUAAUUAGUUA | 0.0116 ± 0.0032
38 | UCCUGGAUGUGCUUUCAUAGUAUUUAGUUA | 0.00919 ± 0.0024
39 | UCCUGCUACGAGCUUGCAUAGUAUUUAGUUA | 0.00594 ± 0.0032
40 | UCCUCCUACAGCUUGCAUAGUAUUAUGUUA | 0.00329 ± 0.0023
